Assay results published in PubChem BioAssay (Tox21).
Inconclusive results are not listed. Activity calls are given as the source filed them. Unless noted, calls follow the shape of the dose curve; as a rule, active = well fitted curve in the direction sought with a large enough effect in the repeat runs; inconclusive = weak or mixed curves; inactive = no such curve, though single readings can be large; an effect the other way counts as inactive or inconclusive.

Tests used:
[1] = qHTS assay to identify small molecule agonists of the vitamin D receptor (VDR) signaling pathway - cell viability counter screen (AID 743224); conditions: VDR-bla HEK293T viability, CellTiter-Glo luminescence, 16 h; series mostly up to 62.6 µM; also: nearly all actives have a fitted effect of over 50% in size
In short: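 Counter screen run in the same wells as the VDR-bla reporter assay: CellTiter-Glo luminescence, 30 min at room temperature, after 16 h compound treatment at 37C of cells pre-plated for 4 h.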

[2] = qHTS assay to identify small molecule agonists of the NFkB signaling pathway (AID 1159509; active = well fitted curve in the direction sought with a large enough effect in the signal ratio in the repeat runs, not every such curve was filed as active; the % refers to the signal ratio); conditions: NFkB-bla ME-180 cells, beta-lactamase FRET ratio, 5 h; series mostly up to 61 µM
In short: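 Agonist activity was read as beta-lactamase-driven FRET change (460 and 530 nm emission, 405 nm excitation) following 1.5 hr substrate loading at room temperature. Beforehand, ME-180 NFkB-bla reporter cells were treated with compounds for 5 hr at 37 C.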

[3] = qHTS assay to identify small molecule agonists of the endoplasmic reticulum stress response signaling pathway (AID 1159516; active = well fitted activation curve with a large enough effect in the signal ratio in the repeat runs, not every such curve was filed as active; the % refers to the signal ratio); conditions: ESRE-bla HeLa, ER stress beta-lactamase reporter, 5 h; series mostly up to 61 µM
In short: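 Ratiometric FRET readout (405 nm excitation; 460 and 530 nm emission) of a beta-lactamase gene driven by the ER stress response element, after 2 hr substrate loading. HeLa ESRE-bla cells were seeded overnight and treated with compounds for only 5 hr at 37 C.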

[4] = qHTS assay to identify small molecule agonists of the endoplasmic reticulum stress response signaling pathway - cell viability counter screen (AID 1159517; calls by dose curve; also: nearly all actives have a fitted effect of over 50% in size); conditions: ESRE-bla HeLa viability, CellTiter-Glo luminescence, 5 h; series mostly up to 61 µM
In short: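 Cpd-treated ESRE-bla HeLa (5 hr, 37 C) → LiveBLAzer 2 hr RT → CellTiter-Glo 30 min RT → luminescence.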

[5] = qHTS assay to identify small molecule antagonists of the retinoid-related orphan receptor gamma (ROR-gamma) signaling pathway - cell viability counter screen (AID 1159520); conditions: Tet-on RORgamma CHO cells viability, ATP luminescence, 16 h; series mostly up to 92.4 µM; also: nearly all actives have a fitted effect of over 50% in size
In short: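 Tet-on ROR gamma CHO cells (1,000/well) were plated 4 hr, given compounds in DMSO for 2 hr at 37 C, then induced with 1 uM final doxycycline for 16 hr. Viability was read as ATP by CellTiter-Glo luminescence after 30 min.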

[6] = target: Nuclear receptor ROR-gamma (Homo sapiens) (UniProt P51449); test: qHTS assay to identify small molecule antagonists of the retinoid-related orphan receptor gamma (ROR-gamma) signaling pathway (AID 1159521;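 also: CHO cells with doxycycline inducible ROR-gamma driving an RORE luciferase reporter; top concentration of the series differs between compounds; nearly all actives have a fitted effect of over 50% in size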); conditions: Tet-on RORgamma CHO cells, RORE-luciferase, 16 h; series mostly up to 92.4 µM
In short: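 Tet-on RORγ CHO cells carrying a ROR response element–luciferase reporter were pretreated with compounds for 2 h, then induced with 1 uM (final) doxycycline hyclate for 16 h at 37 C. Antagonism was read as decreased ONE-Glo luminescence.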

[7] = qHTS assay to identify small molecule agonists of the AP-1 signaling pathway - cell viability counter screen (AID 1159525; calls by dose curve; also: nearly all actives have a fitted effect of over 55% in size); conditions: ME-180 AP-1-bla cells viability, ATP luminescence, 5 h; series mostly up to 76.8 µM
In short: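 Each titration point was normalised to DMSO and tetra n-octyl ammonium bromide controls. The read was Cell Titer Glo luminescence after 30 min at RT, following 5 h compound exposure of ME-180 AP-1-bla cells at 37 °C.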

[8] = qHTS assay to identify small molecule agonists of the AP-1 signaling pathway (AID 1159526; calls by dose curve); conditions: ME-180 (cervical carcinoma) AP-1-bla reporter, beta-lactamase FRET ratio, 5 h; series mostly up to 76.8 µM
[9] = qHTS assay to identify small molecule antagonists of the vitamin D receptor (VDR) signaling pathway - cell viability counter screen (AID 743225); conditions: VDR-bla HEK293T viability, CellTiter-Glo luminescence, 16 h; series mostly up to 61 µM; also: nearly all actives have a fitted effect of over 50% in size
In short: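 VDR-bla HEK 293T cells, 4 h pre-incubation at 37C, then compound plus 1-alpha,25-dihydroxyvitamin D3 (3 nM final) for 16 h. After the beta-lactamase FRET read, CellTiter-Glo was added to the same wells; luminescence after 30 min at room temperature.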

Measured: Potency

O=C(O)CCC(=O)C(=O)O
not listed: [9]
inactive: all other assays above

C=C(C)CCCC(C)CCO (stereo not given)
not listed: [9]
inactive: all other assays above

C=COCC(C)C
inactive: all assays above

C=C1CCC2CC1C2(C)C (stereo not given)
inactive: all assays above

OC1(c2ccccc2)CCNCC1
inactive: all assays above

O=c1[nH]ncc2ccccc12
inactive: all assays above

NC(=O)c1ccncc1
inactive: all assays above

CN1CC(=O)N2[C@H](c3ccc4c(c3)OCO4)c3[nH]c4ccccc4c3C[C@@H]2C1=O
inactive: all assays above
